# USP2a inh: blocks human ubiquitin-specific protease USP2a. O75604. USP2 core, Ub-CHOP2 coupled fluorogenic reporter, 485/531. Potency, µM (highest dose often 38.3 µM), inactives show top-dose activity change, negative = inhibition, most hits filed as inhibitors. 330,000 tested, 0.01% active;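 note: plate controls were DMSO wells for no effect and full inhibition by NEM control for full effect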
# Target sequence (O75604 whole entry, looked up): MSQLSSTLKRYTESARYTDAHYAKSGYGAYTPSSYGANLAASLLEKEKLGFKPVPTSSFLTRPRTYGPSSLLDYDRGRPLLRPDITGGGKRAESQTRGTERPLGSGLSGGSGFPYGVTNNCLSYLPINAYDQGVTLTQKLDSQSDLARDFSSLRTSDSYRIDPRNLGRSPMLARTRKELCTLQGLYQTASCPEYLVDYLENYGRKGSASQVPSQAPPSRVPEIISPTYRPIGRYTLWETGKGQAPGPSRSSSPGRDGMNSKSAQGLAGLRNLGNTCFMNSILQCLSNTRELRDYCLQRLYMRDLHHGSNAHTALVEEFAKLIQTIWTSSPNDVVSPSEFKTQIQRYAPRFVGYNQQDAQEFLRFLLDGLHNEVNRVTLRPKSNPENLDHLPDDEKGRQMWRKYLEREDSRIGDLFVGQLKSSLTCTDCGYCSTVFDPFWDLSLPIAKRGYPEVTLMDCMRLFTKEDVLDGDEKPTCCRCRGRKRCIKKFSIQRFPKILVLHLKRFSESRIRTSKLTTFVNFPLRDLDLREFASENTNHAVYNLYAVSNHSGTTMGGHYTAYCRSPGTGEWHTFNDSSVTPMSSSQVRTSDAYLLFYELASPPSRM
#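 Cell-free coupled assay: 10nM USP2 core preincubated 30min RT with compound in Tris-HCl pH 8.0/CaCl2/CHAPS buffer, then 25nM Ub-CHOP2 and 25nM reporter substrate; fluorescence (Ex 485/Em 531) read after 60min RT, normalized to NEM inhibition, concentration-response curves fitted.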
# GLS inhibitor: inhibitors of human glutaminase (GLS); O94925; GLS enzymatic activity, qHTS titration; AID 624170; Potency, µM (doses to about 45.5 µM), for the others: at the highest dose activity change, negative = inhibition, usual class: inhibitors; 410,000 tested, 0.21% active; note: % is set by controls: 0 for no effect and ±100 for the full control effect
#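 hKGA in 45 mM KH2PO4 (pH 8.2), 0.02% Tween-20 with compound, then 1mM L-Glutamine (stock as added) plus glutamate oxidase/HRP/Amplex red coupling mix. Fluorescence read initially and after 30 min at RT; signal change reflects glutamate formation.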
# p53 reactivator: re-activators of mutant p53; H1299 p53-A138V BP100-luciferase reporter, luminescence, 24 h; 320,000 tested, 0.063% active; Potency, µM (series often up to 92.2 µM), for inactives: top-dose activity change, positive = activation, usual class: activators; note: % of control where 0% means no effect; nearly all actives have a fitted effect of over 45% in size
#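 H1299 (p53-null), stable ts p53-A138V + BP100-Luc; 1000 cells/well, Opti-MEM/10% FBS; cpd 4 pt, 1:5; 24 h, 37 deg C, 5% CO2; detection reagent 10 min RT; luminescence.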
# Tb PFK inh: inhibitors of T. brucei phosphofructokinase; O15648; T. brucei PFK, ADP-Glo luminescence; Potency, µM (titrated, usually from 57.5 µM), without a hit: at the top dose activity, negative = inhibition, most hits filed as inhibitors; 330,000 tested, 0.17% active; AID 485367;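 note: 0% = uninhibited 1x PFK enzyme wells and -100% = no-enzyme wells; nearly all actives have a fitted effect of over 60% in size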
#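 Compounds were pin-transferred as a titration series up to 57 uM into substrate buffer (0.5 mM F6P, 0.1 mM ATP, pH 8.0), then 1.25 nM PFK was added and reactions ran 45 min before ADP-Glo detection.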
# An asterisk follows results filed as active; ? = inconclusive; . = no result given; ! = not active in a repeat. In the library only some 0.39% were active in any assay of this set; here they are far more common. Calls come from the whole dose curve; as a rule, active = well fitted curve in the direction sought with a large enough effect; inconclusive = small, poorly fitted or top-dose-only effect, or another doubt; inactive = no such curve, though single readings can be large; an effect the other way counts as inactive or inconclusive. Potency is the fitted concentration of half-maximal effect.
SMILES,USP2a inh,GLS inhibitor,p53 reactivator,Tb PFK inh
CCc1ccccc1N/N=C(/C)c1c(O)cc(C)oc1=O,5%,11µM*,1%,7%
COc1cccc(OCc2cc(=O)n3c(-c4ccccc4)csc3n2)c1,.,-4%,.,.
O=C(CN1C(=O)NC2(CCCC2)C1=O)N1CCN(c2ccccc2O)CC1,-1%,3.2µM*,8%,5%
Cc1ccc(CNC(=O)c2c(C)oc3nc(C)nc(N4CCOCC4)c23)cc1,.,-9%,.,.
S=c1[nH]nc(-c2ccc3ncccc3c2)n1-c1ccc2c(c1)OCCO2,-6%,6.3µM*,4%,-7%
Oc1ccc(N=Nc2cccc(Cl)c2)cc1C=Nc1ccc(N2CCOCC2)cc1,3%,?,?,9%
O=C(O)c1cc(O)ccc1O,.,0%,.,.
CCOc1ccc(NC(=O)CSc2nc(=O)[nH]c3c2CCC3)cc1,.,3%,.,.
CC1(C)CC(=O)C2=C(C1)Nc1ccccc1S2,9%,10µM*,-2%,0%
COc1ccc(NC(=O)Cn2c(=O)oc3cc(S(=O)(=O)N4CCCCC4C)ccc32)cc1 (stereo not given),.,3%,.,.
CCOc1ccc(NC(=O)CCc2nnc3n(C)c(=O)c4sccc4n23)cc1,.,3%,.,.
Cc1ccc2c(c1)c1c(c(=O)n(-c3ccccc3C)c(=O)n1CC(=O)NCc1ccccc1)n2C,.,-2%,.,.
CCOc1cc(CNC(=O)c2ccc3c(c2)nc2n3CCCCC2)ccc1OC,.,3%,.,.
Cc1nn(-c2nc3ccccc3s2)c(C)c1Oc1ccccc1O,1%,-1%,13µM*,-5%
O=C(CCc1ccc(O)c(O)c1)N/N=C/c1ccc2c(c1)OCO2,0%,?,?,4.3µM*
O=C(O)C1=CC(=C(c2ccc(O)c(C(=O)O)c2)c2ccc(O)c(C(=O)O)c2)C=CC1=O,1.1µM*,.,-5%,?
CCCCCC(=O)Nc1cc(S(=O)(=O)O)cc2cc(S(=O)(=O)O)cc(O)c12,.,1.8µM*,.,.
COC(=O)C1CCN(C(=O)c2oc3c(Cl)cc(C)cc3c2C)CC1,0%,-2%,16µM*,-1%
COc1ccccc1CN1C(=O)c2cccc3cccc(c23)C1=O,0%,7.9µM*,-34%,-4%
CC1(C)CC(=O)C2=C(C1)Nc1ccccc1NC2,-1%,14%,10%,3%
CCCCNC(=S)N/N=C/c1cccc(OCC)c1O,-1%,8.9µM*,1%,-1%
CCn1nnnc1SCC(=O)Nc1ccc2c(c1)OCCO2,2%,2%,10µM*,0%
O=C(CN1c2ccccc2Sc2ccccc21)NNC(=S)Nc1ccc(Cl)cc1,-2%,16µM*,-1%,3%
O=c1cc(CSc2n[nH]c(-c3ccccc3)n2)[nH]c2ccccc12,.,-1%,.,.
O=C(O)C1Sc2[nH]c(=O)sc2C2c3ccc(O)cc3OC(=O)C12 (stereo not given),9%,8.9µM*,3%,?
SMILES,USP2a inh,GLS inhibitor,p53 reactivator,Tb PFK inh
COc1ccc(NC(=O)c2cc3cccc(OC)c3oc2=Nc2ccc(C(=O)O)cc2)cc1OC,4%,6.3µM*,11%,0%
O=C(Nc1nc(-c2cccc(Br)c2)cs1)Oc1ccccc1,0%,22%,?,-2%
NC(=O)c1cc(N)ccc1N1CCCC1,-4%,54%,-2%,0%
O=CC(O)C1OC(=O)C(O)C1O (stereo not given),.,11µM*,.,.
CNc1c(NC(=O)c2cc(OC)cc(OC)c2)c(=O)oc2ccccc12,.,13%,.,.
S=c1[nH]nc(-c2cc(-c3ccccc3)n[nH]2)n1/N=C/C=C/c1ccco1,-1%,4µM*,8%,-23%
O=C(O)C1Sc2[nH]c(=O)sc2C2c3cc(Br)ccc3OC(=O)C12 (stereo not given),4%,10µM*,1%,-13%
O=C(N/N=C/c1ccc2c(c1)OCO2)c1ccc(Br)o1,-1%,0%,3.2µM*,?
CCOc1cc(/C=N/NC(=O)C(=O)N/N=C/c2ccc(O)c(OCC)c2)ccc1O,-3%,-24%,3%,-4%
CSc1ccccc1NC(=O)COc1ccc(Cl)cc1Cl,1%,8%,15%,-2%
Nc1ccc(O)cc1,.,13µM*,.,.
COc1ccccc1Nc1n[nH]c(=S)s1,1%,10µM*,4%,?
O=C(O)c1ccc(N2Cc3ccccc3C2)cc1O,-2%,4µM*,26%,0%
Cc1ccccc1CNC(=O)c1c(C)oc2c1C1=NCCN1C=N2,.,4µM*,.,.
CCCC(=O)OCCNc1cc(Sc2nc3ccccc3[nH]2)c2nonc2c1[N+](=O)[O-],4%,?,-27%,21µM*
COc1ccc(CCNc2nc(SCc3ccccc3F)nc3ccccc23)cc1OC,.,6%,.,.
C#CCOCCOCCOCCNc1nc(N2CCN(C(=O)CCCCCCCCCCNC(=O)[C@@H](CCC(=O)O)n3cc(CCCCCN)nn3)CC2)nc(N2CCN(C(=O)CCCCCCCCCCNC(=O)[C@H]([C@@H](C)CC)n3cc(CCCCCN)nn3)CC2)n1,?,?,14%,?
CCOC(=O)C1CCCCN1C(=O)c1oc2c(Cl)cc(C)cc2c1C (stereo not given),-1%,9%,2%,?
c1ccc(-c2noc(-c3ccco3)n2)nc1,0%,-13%,22µM*,-18%
COc1ccc(/C=C/C(=O)C2(O)CCCCC2)cc1,1%,3%,40µM*,-2%
O=C1CCCN1CCCNC(=S)Nc1ccc(Nc2ccccc2)cc1,4%,18µM*,-6%,-3%
O=C(O)c1cc(N/N=C/c2cccc3ccccc23)ccc1Cl,-13%,-30%,?,-9%
CCOC(=O)c1ccc2c(c1)C1C=CCC1C(C(=O)O)N2 (stereo not given),0%,.,2%,19µM*
c1ccc(-c2noc(-c3ccno3)n2)nc1,0%,-6%,11%,-1%
Cc1ccc(S(=O)(=O)Cc2ccc(C(=O)O)o2)cc1,3%,13µM*,-2%,-8%
SMILES,USP2a inh,GLS inhibitor,p53 reactivator,Tb PFK inh
CC(=O)c1cccc(N/C=C\C(=O)c2ccc(C)cc2)c1,0%,15%,35µM*,-2%
Oc1cccc(-c2c3nc(c(-c4cccc(O)c4)c4ccc([nH]4)c(-c4cccc(O)c4)c4nc(c(-c5cccc(O)c5)c5ccc2[nH]5)CC4)C=C3)c1,.,6%,.,.
O=C(Nc1cc(-c2ccc(Cl)cc2)no1)c1ccc(F)cc1,.,-13%,.,.
CCCC(=O)Nc1nnc(S(=O)(=O)N(C)Cc2ccc(Cl)cc2)s1,.,5%,.,.
O=C(NCc1ccncc1)Nc1ccc2c(c1)OCO2,0%,6%,12%,-3%
COc1ccc(S(=O)(=O)c2c(C)c(NS(=O)(=O)c3ccccc3)cc(C)c2O)cc1,-25%,3.2µM*!,-7%,-6%
O=C(O)c1cc2c(ccc3ccccc32)o1,1%,8%,22%,?
S=C=Nc1ccc(N=C=S)cc1,.,-3%,.,.
Cc1cc(C)cc(NC(=O)CSc2nnc(-c3cc4occc4n3C)n2-c2ccccc2C)c1,.,10%,.,.
CCCN1CCN(c2nnc(-n3cccc3C(=O)Nc3cc(Cl)ccc3C)s2)CC1,.,-11%,.,.

# Screens: PubChem, National Center for Advancing Translational Sciences (NCATS)
